# Reference: the supplement of paper PMC9135407
# “And” between values parts separate entries of the source, which are not always exact repeats. Identical values can stand only once. Counter-ions that a name gives are not always drawn. About 620 (11%) of roughly 5,800 compounds showed activity. The full list was thinned out, with actives kept by preference. A number with no mark means an inactive call.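 The calls were made as follows: active = score above a cut-off or among the top three wells of a plate; in these data no inactive exceeds 0.85.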
# System: primary human hepatic stellate cells (donor 1)
# Test: scaled lipid accumulation score (0 = DMSO-like, 1 = nortriptyline-like); higher = stronger HSC inactivation (lipid re-accumulation), active = hit call of the paper
# Settings: 48 h
# [1] = library stock concentration: 3.33 mM
# [2] = library stock concentration: 10 mM
# [3] = library stock concentration: 1 mM
# [4] = library stock concentration: 80 uM
# [5] = library stock concentration: 400 uM
# [6] = library stock concentration: 2 mM
smiles,measurement,setting,value
C[C@H]1c2cccc(O)c2C(O)=C2C(=O)[C@]3(O)C(O)=C(C(N)=O)C(=O)[C@@H](N(C)C)[C@@H]3[C@@H](O)[C@@H]21 [Doxycycline Hyclate],scaled lipid accumulation score,[1],≤ 0
same,scaled lipid accumulation score,[2],≤ -0.001
CC(C)OC(=O)CCC/C=C\C[C@@H]1[C@@H](/C=C/[C@@H](O)CCc2ccccc2)[C@H](O)C[C@@H]1O [17-phenyl trinor Prostaglandin F2.alpha. isopropyl ester],scaled lipid accumulation score,[3],≤ 0
CC(C)Nc1ncccn1,scaled lipid accumulation score,[2],≤ 0
C(=C\c1ccccc1)/CN1CCN(C(c2ccccc2)c2ccccc2)CC1 [Cinnarazine],scaled lipid accumulation score,library stock concentration: 5.4 mM,0.328
same,scaled lipid accumulation score,[2],0.423
COc1ccc(-c2cc(C(F)F)nn2-c2ccc(S(N)(=O)=O)cc2)cc1F [Deracoxib],scaled lipid accumulation score,library stock concentration: 5 mM,≤ 0
CCCCC/C=C\C/C=C\C/C=C\CCCCC(=O)OC [.gamma.-Linolenic Acid methyl ester],scaled lipid accumulation score,[3],≤ 0
O=C(O)CCCCCC[C@@H]1[C@@H](CC[C@@H](O)CCc2cccc(C(F)(F)F)c2)[C@H](O)C[C@@H]1O,scaled lipid accumulation score,[3],≤ 0
"CCCCC(C)(C)[C@H](O)/C=C/[C@H]1[C@H](O)CC(=O)[C@@H]1CC(=O)CCCCC(=O)O [16,16-dimethyl-6-keto Prostaglandin E1]",scaled lipid accumulation score,[3],≤ 0
CC[C@]1(O)C[C@H]2CN(CCc3c([nH]c4ccccc34)[C@@](C(=O)OC)(c3cc4c(cc3OC)N(C=O)[C@H]3[C@@](O)(C(=O)OC)[C@H](OC(C)=O)[C@]5(CC)C=CCN6CC[C@]43[C@@H]65)C2)C1 [Vincristine],scaled lipid accumulation score,[1],0.004
same,scaled lipid accumulation score,[2],0.512
CCC1(O)CC2CN(CCc3c([nH]c4ccccc34)[C@@](C(=O)OC)(c3cc4c(cc3OC)N(C=O)C3[C@]45CCN4CC=C[C@@](CC)([C@@H](OC(C)=O)[C@]3(O)C(=O)OC)[C@H]45)C2)C1.O=S(=O)(O)O (stereo partly drawn) [Vincristine sulfate],scaled lipid accumulation score,[2],0.897 (active)
CC[C@]1(O)C[C@@H]2CN(CCc3c([nH]c4ccccc34)[C@@](C(=O)OC)(c3cc4c(cc3OC)N(C=O)[C@H]3[C@@](O)(C(=O)OC)[C@H](OC(C)=O)[C@]5(CC)C=CCN6CC[C@]43[C@@H]65)C2)C1.O=S(=O)(O)O,scaled lipid accumulation score,[2],1.47 (active)
CC[C@]1(O)C[C@H]2CN(CCc3c([nH]c4ccccc34)[C@@](C(=O)OC)(c3cc4c(cc3OC)N(C=O)[C@H]3[C@@](O)(C(=O)OC)[C@H](OC(C)=O)[C@]5(CC)C=CCN6CC[C@]43[C@@H]65)C2)C1.O=S(=O)(O)O [Vincristine sulfate],scaled lipid accumulation score,[2],1.36 (active)
"Cn1nc2c3c(cccc31)C(=O)c1ccccc1-2 [JNK Inhibitor, Negative Control]",scaled lipid accumulation score,[1],≤ 0
Cc1ccc2nc(NC(=O)CSc3nc4c(c(=O)n3-c3ccccc3)SCC4)sc2c1,scaled lipid accumulation score,[1],≤ 0
same,scaled lipid accumulation score,[2],0.76
COc1ccc(CNc2nc(N(CCO)CCO)nc3c2ncn3C(C)C)cc1 [Cdk2 Inhibitor III],scaled lipid accumulation score,[1],0.067
CCCCCCCC/C=C\CCCCCCCCCCCCCC(=O)NCCS(=O)(=O)O [N-Nervonoyl Taurine],scaled lipid accumulation score,[3],0.028
CCCCC[C@H](O)/C=C/[C@H]1CC[C@@H](O)[C@@H]1CCCCCCC(=O)O [11-deoxy Prostaglandin F1.beta.],scaled lipid accumulation score,[3],≤ 0
CCCCCCCCCC(=O)CC(=O)N[C@H]1CCOC1=O [N-3-oxo-dodecanoyl-L-Homoserine lactone],scaled lipid accumulation score,[3],0.017
COc1cc2ncc(-c3ccccc3)nc2cc1OC [Tyrphostin AG 1296],scaled lipid accumulation score,[1],≤ -0.009
same,scaled lipid accumulation score,[2],≤ 0
COc1cc2ncc(-c3ccccc3)nc2cc1OC,scaled lipid accumulation score,[1],≤ 0
same,scaled lipid accumulation score,library stock concentration: 18.8 mM,0.096
COc1cc2c(cc1OC)-c1cc3nc4ccccc4nc3n1C(C)(C)C2,scaled lipid accumulation score,[2],0.923 (active)
CN(CCO)CC(O)Cn1cnc2c1c(=O)n(C)c(=O)n2C (stereo not drawn),scaled lipid accumulation score,[2],≤ 0
CCC1=C[C@H]2CN(C1)Cc1c([nH]c3ccccc13)[C@@](C(=O)OC)(c1cc3c(cc1OC)N(C)[C@H]1[C@@](O)(C(=O)OC)[C@H](OC(C)=O)[C@]4(CC)C=CCN5CC[C@]31[C@@H]54)C2.O=C(O)C(O)C(O)C(=O)O,scaled lipid accumulation score,[2],1.52 (active)
CCC1=C[C@@H]2CN(C1)Cc1c([nH]c3ccccc13)[C@@](C(=O)OC)(c1cc3c(cc1OC)N(C)[C@H]1[C@@](O)(C(=O)OC)[C@H](OC(C)=O)[C@]4(CC)C=CCN5CC[C@]31[C@@H]54)C2 [Vinorelbine],scaled lipid accumulation score,library stock concentration: 2.6 mM,0.75
c1([C@]2(C(=O)OC)c3c(c4c(cccc4)[nH]3)CN(CC5C2)CC(CC)=C5)cc6c(N(C)[C@]7([H])[C@]6(CC8)[C@]([H])(N89)[C@@](CC)(C=CC9)[C@@H](OC(=O)C)[C@]7(O)C(=O)OC)cc1OC.C(=O)(O)[C@H](O)[C@@H](O)C(=O)O.C(=O)(O)[C@H](O) (stereo partly drawn) [Vinorelbine Tartrate],scaled lipid accumulation score,[1],1.26 (active)
same,scaled lipid accumulation score,[2],0.863 (active)
COc1ccc2c(c1)c(CC(=O)O)c(C)n2Cc1ccc(Cl)cc1 [1-(4-Chlorobenzyl)-5-methoxy-2-methylindole-3-acetic acid],scaled lipid accumulation score,[2],0.078
NS(=O)(=O)C#Cc1ccccc1 [Pifithrin->m],scaled lipid accumulation score,[2],1.46 (active)
Cc1cccc(C#Cc2ccccc2)n1 [MPEP hydrochloride],scaled lipid accumulation score,[2],0.053
NS(=O)(=O)C#Cc1ccccc1 [Pifithrin-mu],scaled lipid accumulation score,[2],1.02 (active)
Cc1cccc(C#Cc2ccccc2)n1,scaled lipid accumulation score,[1],≤ 0
same,scaled lipid accumulation score,[2],0.052
Nc1ccccc1S(N)(=O)=O [2-Aminobenzenesulfonamide],scaled lipid accumulation score,,≤ 0
Cc1cccc(C#Cc2ccccc2)n1 [6-Methyl-2-(phenylethynyl)pyridine hydrochloride],scaled lipid accumulation score,[2],≤ -0.034
FC(F)(F)c1ccc(/C=C\c2cc(Cl)cc(Cl)c2)cc1,scaled lipid accumulation score,[3],≤ 0
CCCCC/C=C\C/C=C\C/C=C\C/C=C\CCCC(=O)C(F)(F)F [Arachidonyl Trifluoromethyl Ketone],scaled lipid accumulation score,[3],≤ 0
CCCCCCCCCCCC#CC#CC#CC#CC(=O)O [Eicosatetraynoic Acid],scaled lipid accumulation score,[3],≤ 0
COc1cc(OC)c(/C=C/S(=O)(=O)Cc2ccc(OC)c(NCC(=O)O)c2)c(OC)c1,scaled lipid accumulation score,[4],≤ -0.016
same,scaled lipid accumulation score,[5],≤ -0.016
same,scaled lipid accumulation score,[6],0.096
same,scaled lipid accumulation score,[1],0.068
same,scaled lipid accumulation score,[2],0.138 and 0.063
CC(C)NCC(O)COc1ccc(CC(N)=O)cc1 (racemic) [(RS)-Atenolol],scaled lipid accumulation score,[2],0.043
CN1CCC(NC(=O)c2cc(-c3c(O)cc(O)cc3Oc3ccc([N+](=O)[O-])cc3)on2)CC1,scaled lipid accumulation score,[1],0.756
COc1ccc2c(c1)C(=O)N(CCc1ccc(S(=O)(=O)NC(=O)NC3CCCCC3)cc1)C(=O)C2(C)C [Gliquidone],scaled lipid accumulation score,,≤ 0
CN1CCC(NC(=O)C2=CC(=C3C(O)=CC(=O)C=C3Oc3ccc([N+](=O)[O-])cc3)ON2)CC1,scaled lipid accumulation score,[2],0.976 (active)
CCCCCC=CCC=CCC=CCC=CCCCC(=O)OCC(O)CO (stereo not drawn) [1-Arachidonoyl Glycerol],scaled lipid accumulation score,[3],0.012
CCCCC/C=C\C[C@H](O)/C=C/C=C\C/C=C\CCCC(=O)O,scaled lipid accumulation score,library stock concentration: 100 uM,≤ -0.021
Cc1cc2c(OCC(CNC(C)(C)C)OC(=O)c3ccccc3)cccc2[nH]1 (stereo not drawn) [Bopindolol malonate],scaled lipid accumulation score,library stock concentration: 5.3 mM,≤ -0.006
COc1cc(/C=C/C(=O)O)ccc1O [Ferulic acid],scaled lipid accumulation score,[2],≤ 0
COc1ccc(/C=C\c2cc(OC)c(OC)c(OC)c2)cc1O [Combrestatin A4],scaled lipid accumulation score,[3],0.237 (active)
COc1cc(/C=C/C(=O)O)ccc1O [Ferulic Acid],scaled lipid accumulation score,[1],≤ 0
same,scaled lipid accumulation score,[2],≤ 0
COc1cc(/C=C/C(N)=O)cc(OC)c1OC,scaled lipid accumulation score,[2],0.006
Nc1[nH]nc2nc3ccccc3nc12,scaled lipid accumulation score,[2],≤ -0.006
CC(C)[C@H](N)C(=O)OCC(CO)OCn1cnc2c(=O)[nH]c(N)nc21 (stereo partly drawn) [Valganciclovir HCl],scaled lipid accumulation score,[1],≤ 0
same,scaled lipid accumulation score,[2],0.028
COC(=O)C(Cc1ccc(OCCn2c(=O)sc3cc(C(=O)c4ccccc4)ccc32)cc1)C(=O)OC,scaled lipid accumulation score,[2],≤ 0
CCCCN(CC)c1nc(C)nc2c1c(C)cn2-c1c(C)cc(C)cc1C,scaled lipid accumulation score,[2],0.047
Cc1cc(C)c(-c2csc(NC(=O)c3ccccc3)n2)c(C)c1,scaled lipid accumulation score,[1],≤ -0.009
same,scaled lipid accumulation score,[2],0.033
"Cc1ccc(NC(=O)c2ccc(CN3CCN(C)CC3)cc2)cc1Nc1nc(-c2cccnc2)cs1 [Masitinib (AB1010, Masivet) (0.4 mM)]",scaled lipid accumulation score,[5],0.487
"Cc1ccc(NC(=O)c2ccc(CN3CCN(C)CC3)cc2)cc1Nc1nc(-c2cccnc2)cs1 [Masitinib (AB1010, Masivet) (2 mM)]",scaled lipid accumulation score,[6],1.37 (active)
Cc1ccc(-c2csc(NC(=O)c3ccccc3)n2)c(C)c1,scaled lipid accumulation score,[1],≤ -0.009
same,scaled lipid accumulation score,[2],≤ 0
"Cc1ccc(NC(=O)c2ccc(CN3CCN(C)CC3)cc2)cc1Nc1nc(-c2cccnc2)cs1 [Masitinib (AB1010, Masivet) (10 mM)]",scaled lipid accumulation score,[2],0.755
Cc1ccc(NC(=O)c2ccc(CN3CCN(C)CC3)cc2)cc1Nc1nc(-c2cccnc2)cs1 [Masitinib] [listing 1 of 2 here],scaled lipid accumulation score,[4],≤ -0.009
same,scaled lipid accumulation score,[5],0.153
same,scaled lipid accumulation score,[6],0.121
Cc1ccc(NC(=O)c2ccc(CN3CCN(C)CC3)cc2)cc1Nc1nc(-c2cccnc2)cs1 [Masitinib] [listing 2 of 2 here],scaled lipid accumulation score,[2],1.07 (active)
Cc1ccc(NC(=O)c2ccc(CN3CCN(C)CC3)cc2)cc1Nc1nc(-c2cccnc2)cs1 [Masitinib (AB1010)],scaled lipid accumulation score,[1],1.13 (active)
same,scaled lipid accumulation score,[2],0.856 (active)
